A number with no mark means an inactive call.
Tested on: Madurella mycetomatis MM55
Experiment: growth relative to untreated control; higher = less inhibition, active = 20 or less
Conditions: 100 µM
Method in brief: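 Hyphal fragments of M. mycetomatis MM55 or F. senegalensis CBS197.79 were suspended in colourless RPMI 1640 with L-glutamine and MOPS at 68–72% transmission at 660 nm. They were exposed in 96-well plates to compound at 100 or 25 µM for 7 days at 37 °C. Viability was read with MTS (2 h, 490 nm) or resazurin (600 nm). Growth is metabolic activity relative to the untreated growth control, both corrected with a medium-plus-dye blank.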

Structure (SMILES)	growth
N#Cc1ccc(-c2ccc3nc(Oc4ccc(C(F)(F)F)cn4)cn3c2)nc1	82.2%
Cc1c2c(n3c(nc4ccccc43)c1C#N)N(CCN(C)C)CC2	43.7%
O=C(c1ccc(Nc2nccc(-c3ccc(Cl)cc3)n2)cc1)N1CCS(=O)(=O)CC1	81.3%
Cn1c(O)nnc1Cn1ccc(C(F)(F)F)c(Oc2cc(Cl)cc(C#N)c2)c1=O	90.8%
CCS(=O)(=O)N1CC(CC#N)(n2cc(-c3ncnc4[nH]ccc34)cn2)C1	80.3%
O=C(NC1CCN(CCOc2ccc(Cl)cc2)CC1)c1c[nH]c2ccncc2c1=O	102%
Cc1ccc(-c2cc(C(F)(F)F)nn2-c2ccc(S(N)(=O)=O)cc2)cc1	6.13% (active)
Cc1cc(Nc2cc(N)ncn2)c(=O)n2c1C(=O)NC21CCCCC1	84.7%
O=C(NC1CCCc2c1[nH]c1ccc(Cl)cc21)c1ccccn1 (centres undefined)	9.39% (active)
COc1cc(N2CCN(C)CC2)ccc1Nc1nccc(-c2cn(C)c3cnccc23)n1	4.78% (active)
Cc1cccc2c1N(C(=O)c1cc(Br)nn1-c1ncccc1Cl)CN(C(C)C)C2=O	153%
Cc1nn(C2CCS(=O)(=O)C2)c(C)c1C1Nc2ccccc2C(=O)N1Cc1ccc2c(c1)OCO2 (centres undefined)	91.4%
OB(O)O	163%
C[C@H](NC(=O)c1cc2ccc(F)cc2[nH]1)c1ccccc1	82.5%
CN(C)CCNC(=O)c1csc(Nc2ccc(Cl)c(Cl)c2)n1	62.3%
CC(C)C(=O)OCC(=O)[C@@]12OC(C3CCCCC3)O[C@@H]1C[C@H]1[C@@H]3CCC4=CC(=O)C=C[C@]4(C)[C@H]3[C@@H](O)C[C@@]12C (some centres undefined)	90.7%
CS(=O)(=O)c1ccc(-c2cnn3c2NC(c2cccc(S(=O)(=O)C4CC4)c2)CC3)cc1 (centres undefined)	82.5%
O=C1NCN(c2ccccc2)C12CCN(CCCC(c1ccc(F)cc1)c1ccc(F)cc1)CC2	5.27% (active)
CS(=O)(=O)NC1CCN(C(=O)c2ccc(Nc3nccc(-c4cc(Cl)cc(C(F)(F)F)c4)n3)cc2)C1 (centres undefined)	95.4%
N#Cc1cccc(C(=O)NC2CCN(c3ccnc(Nc4ccc(F)cc4)n3)C2)c1 (centres undefined)	85.8%
CN(C)c1ncc2nc(Nc3cc(Cl)cc(C(F)(F)F)c3)n(C3CCNCC3)c2n1	5.43% (active)
CN(c1ncc2nc(Nc3cc(Cl)cc(C(F)(F)F)c3)n(C3CCNCC3)c2n1)C1CC1	5.99% (active)
COc1c(C)c2c(c(O)c1C/C=C(\C)CCC(=O)O)C(=O)OC2	94.6%
O=C(c1ccc(Nc2nccc(-c3ccc(C(F)(F)F)c(Cl)c3)n2)cc1)N1CC(O)C1	131%
